Measured values published in PubChem BioAssay (EPA / NIEHS).
Several values for one entry are separate records, joined by “and”; a condition that tells them apart may be missing. Equal entries are not always repeated. A structure can be active in one record and inactive in another. Activity calls are given as the source filed them. How the source made its calls: active means hit-call score of the fitted dose curve at least 0.9, where 1 is the maximum; inactive means score below 0.9.

Key:
[1] = ATG_ISRE_CIS: Attagene CIS-FACTORIAL HepG2 Assay for human Interferon Regulatory Factor 1 (IRF1) binding to an Interferon-Stimulated Response Element (ISRE) (AID 2282948); conditions: HepG2 ISRE cis-reporter (Attagene), mRNA transcription readout; actives raise or lower the signal
In short: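 Multiplexed mRNA reporter readout in human liver HepG2 cells: cis-element-driven reporters transfected, compound added for 24 h, transcripts amplified, fluorescently labelled and sized by capillary electrophoresis; curve fitting bidirectional against DMSO.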

[2] = ATG_M_06_CIS: Attagene CIS-FACTORIAL HepG2 Assay for M06 Transcription Factor (Internal Marker) (AID 2282950); conditions: HepG2 Attagene CIS-FACTORIAL M06 internal marker reporter; actives raise or lower the signal
In short: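 Cells (HepG2, transiently carrying cis-driven reporter units) receive chemical for 24 h before RNA isolation. Reporter cDNA is PCR-amplified, FAM-labelled by primer extension, HpaI-digested and sized on a capillary analyser.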

[3] = molecular target: Hypoxia-inducible factor 1-alpha (Homo sapiens) (UniProt Q16665); experiment: ATG_HIF1a_CIS: Attagene CIS-FACTORIAL HepG2 Assay for human Hypoxia Inducible Factor 1 (HIF1A) (AID 2282951); conditions: HepG2 Attagene cis-factorial HIF1a reporter transcription; actives raise or lower the signal
Hypoxia-inducible factor 1-alpha (Homo sapiens), sequence (Q16665 whole entry, looked up): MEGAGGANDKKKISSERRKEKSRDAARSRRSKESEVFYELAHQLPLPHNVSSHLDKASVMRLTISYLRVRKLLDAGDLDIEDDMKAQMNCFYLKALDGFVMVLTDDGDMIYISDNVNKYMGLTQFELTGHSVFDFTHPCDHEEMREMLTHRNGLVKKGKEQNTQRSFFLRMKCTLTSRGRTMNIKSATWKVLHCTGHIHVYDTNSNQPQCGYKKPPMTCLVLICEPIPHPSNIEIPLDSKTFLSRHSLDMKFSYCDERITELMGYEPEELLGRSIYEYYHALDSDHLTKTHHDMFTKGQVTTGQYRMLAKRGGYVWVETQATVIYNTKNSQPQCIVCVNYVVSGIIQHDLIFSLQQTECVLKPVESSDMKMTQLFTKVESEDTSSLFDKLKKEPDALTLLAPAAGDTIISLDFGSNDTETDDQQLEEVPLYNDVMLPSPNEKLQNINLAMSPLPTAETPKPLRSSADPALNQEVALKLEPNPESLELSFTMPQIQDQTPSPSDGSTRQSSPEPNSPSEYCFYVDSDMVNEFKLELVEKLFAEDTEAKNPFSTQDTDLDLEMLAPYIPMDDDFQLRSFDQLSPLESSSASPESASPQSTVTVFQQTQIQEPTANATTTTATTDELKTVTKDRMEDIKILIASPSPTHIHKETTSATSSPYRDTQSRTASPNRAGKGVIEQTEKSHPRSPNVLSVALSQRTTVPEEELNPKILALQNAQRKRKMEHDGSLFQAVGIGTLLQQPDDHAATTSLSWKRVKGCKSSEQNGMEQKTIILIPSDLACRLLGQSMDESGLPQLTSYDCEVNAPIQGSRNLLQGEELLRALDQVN
In short: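 Endogenous-TF cis reporter readout, human HepG2 cells, 24 h incubation; mRNA detected via RT-PCR and capillary electrophoresis fluorescence; DMSO-normalised bidirectional fitting.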

[4] = molecular target: Hepatocyte nuclear factor 6 (Homo sapiens) (UniProt Q9UBC0); experiment: ATG_HNF6_CIS: Attagene CIS-FACTORIAL HepG2 Assay for human Hepatocyte Nuclear Factor 6 (HNF6) (AID 2282952); conditions: HepG2 Attagene cis-factorial HNF6 reporter transcription; actives raise or lower the signal
Hepatocyte nuclear factor 6 (Homo sapiens), sequence (Q9UBC0 whole entry, looked up): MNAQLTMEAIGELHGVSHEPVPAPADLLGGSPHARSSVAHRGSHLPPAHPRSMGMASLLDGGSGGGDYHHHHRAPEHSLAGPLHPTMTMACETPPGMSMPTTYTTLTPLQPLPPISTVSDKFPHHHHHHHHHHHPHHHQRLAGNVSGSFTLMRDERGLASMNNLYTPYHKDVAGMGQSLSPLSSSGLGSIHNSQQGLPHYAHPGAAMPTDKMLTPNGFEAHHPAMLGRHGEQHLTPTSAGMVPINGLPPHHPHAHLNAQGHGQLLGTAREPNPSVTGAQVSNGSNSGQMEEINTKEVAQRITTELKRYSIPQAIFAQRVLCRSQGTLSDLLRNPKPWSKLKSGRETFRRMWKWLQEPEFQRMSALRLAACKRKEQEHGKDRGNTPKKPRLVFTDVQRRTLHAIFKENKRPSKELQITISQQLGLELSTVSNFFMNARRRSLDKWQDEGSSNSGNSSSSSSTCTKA
In short: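 Endogenous transcription factor activity in human HepG2 liver cells was captured through cis-regulated reporter constructs. After 24 h treatment, reporter mRNA was measured by RT-PCR with capillary electrophoresis, and activity was fitted in both directions relative to DMSO.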

[5] = molecular target: Heat shock factor protein 1 (Homo sapiens) (UniProt Q00613); experiment: ATG_HSE_CIS: Attagene CIS-FACTORIAL HepG2 Assay for human Heat Shock Transcription Factor 1 (HSE) (AID 2282953); conditions: HepG2 HSE cis-reporter, Attagene RNA transcription; actives raise or lower the signal
Heat shock factor protein 1 (Homo sapiens), sequence (Q00613 whole entry, looked up): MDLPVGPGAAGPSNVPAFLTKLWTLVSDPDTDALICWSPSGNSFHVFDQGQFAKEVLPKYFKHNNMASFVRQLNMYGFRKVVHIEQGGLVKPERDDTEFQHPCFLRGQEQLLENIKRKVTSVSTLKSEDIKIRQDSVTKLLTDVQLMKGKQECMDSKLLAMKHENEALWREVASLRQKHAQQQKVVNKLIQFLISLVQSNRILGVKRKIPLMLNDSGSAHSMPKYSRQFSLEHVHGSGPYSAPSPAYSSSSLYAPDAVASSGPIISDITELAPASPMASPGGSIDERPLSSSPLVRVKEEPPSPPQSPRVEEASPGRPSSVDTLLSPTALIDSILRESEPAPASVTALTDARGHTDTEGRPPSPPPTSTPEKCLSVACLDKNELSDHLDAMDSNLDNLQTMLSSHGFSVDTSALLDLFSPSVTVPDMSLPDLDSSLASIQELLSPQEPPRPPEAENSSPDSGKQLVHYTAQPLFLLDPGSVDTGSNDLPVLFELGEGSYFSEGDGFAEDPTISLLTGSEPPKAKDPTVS
In short: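 Liver-derived HepG2 cells carry transiently introduced multiple reporter units governed by cis promoters. Reporter RNA measured 24 h post-dose through reverse transcription, PCR amplification, fluorescent labelling and capillary electrophoresis, normalised to DMSO.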

[6] = ATG_MRE_CIS: Attagene CIS-FACTORIAL HepG2 Assay for human Metal Responsive Element (MRE) (AID 2282954); conditions: HepG2 MRE cis-reporter transcription, Attagene multiplex; actives raise or lower the signal
In short: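 RT-PCR/capillary electrophoresis readout of reporter mRNA, 24 h post-dosing, in HepG2 cells transfected with multiplexed cis-regulated reporter constructs. Gain or loss of signal fitted bidirectionally against DMSO baseline.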

[7] = ATG_PBREM_CIS: Attagene CIS-FACTORIAL HepG2 Assay for human Phenobarbital-responsive Enhancer Module (PBREM) (AID 2282955); conditions: HepG2 PBREM cis-reporter, Attagene multiplexed transcription; actives raise or lower the signal
In short: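 Readout: reporter mRNA, fluorescent RT-PCR fragments separated by capillary electrophoresis. System: HepG2 transiently transfected with cis-regulated reporter units. Exposure: 24 h. Analysis: bidirectional, DMSO baseline.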

[8] = ATG_PXRE_CIS: Attagene CIS-FACTORIAL HepG2 Assay for human Pregnane X Receptor Element (PXRE) (AID 2282957); conditions: HepG2 Attagene CIS-FACTORIAL PXRE reporter, mRNA; actives raise or lower the signal
In short: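 Endogenous transcription factor activity in HepG2 was gauged through induction of reporter mRNA driven by a cis-regulating promoter element, sampled 24 h post-treatment. Activity was fitted in both directions against DMSO negative control.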

[9] = ATG_PPRE_CIS: Attagene CIS-FACTORIAL HepG2 Assay for human Peroxisome Proliferator-activated Response Element (PPRE) (AID 2282958); conditions: HepG2 PPRE cis-element reporter, Attagene transcription factor profiling; actives raise or lower the signal
In short: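 After human HepG2 hepatoma cells were transiently transfected with cis-promoter reporter constructs, they were exposed to test chemicals for 24 hours. Reporter RNA was then reverse-transcribed, PCR-amplified, FAM-labeled, HpaI-digested and quantified by capillary electrophoresis.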

[10] = ATG_RORE_CIS: Attagene CIS-FACTORIAL HepG2 Assay for human RAR-related Orphan Receptor Element (RORE) (AID 2282959); conditions: HepG2 Attagene cis-factorial RORE reporter, mRNA; actives raise or lower the signal
In short: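 Measured here: transcript induction of a cis-regulated reporter in HepG2 cells transiently transfected via FuGene 6. After 24 h, RNA was processed by RT-PCR and fluorescent capillary electrophoresis; DMSO defined baseline activity.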

[11] = ATG_Sox_CIS: Attagene CIS-FACTORIAL HepG2 Assay for human SRY-box transcription factor (SOX) (AID 2282960); conditions: HepG2 Attagene cis-factorial SOX reporter, mRNA; actives raise or lower the signal
In short: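 Using transiently transfected HepG2 cells, reporter transcription driven by cis elements was assessed 24 h after dosing. Signal was fluorescence of capillary-separated RT-PCR products, with DMSO defining baseline activity.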

[12] = molecular target: Transcription factor Sp1 (Homo sapiens) (UniProt P08047); experiment: ATG_Sp1_CIS: Attagene CIS-FACTORIAL HepG2 Assay for human Specificity Protein 1 (Sp1) (AID 2282961); conditions: HepG2 Sp1 cis-reporter transcription, actives raise or lower the signal
Transcription factor Sp1 (Homo sapiens), sequence (P08047 whole entry, looked up): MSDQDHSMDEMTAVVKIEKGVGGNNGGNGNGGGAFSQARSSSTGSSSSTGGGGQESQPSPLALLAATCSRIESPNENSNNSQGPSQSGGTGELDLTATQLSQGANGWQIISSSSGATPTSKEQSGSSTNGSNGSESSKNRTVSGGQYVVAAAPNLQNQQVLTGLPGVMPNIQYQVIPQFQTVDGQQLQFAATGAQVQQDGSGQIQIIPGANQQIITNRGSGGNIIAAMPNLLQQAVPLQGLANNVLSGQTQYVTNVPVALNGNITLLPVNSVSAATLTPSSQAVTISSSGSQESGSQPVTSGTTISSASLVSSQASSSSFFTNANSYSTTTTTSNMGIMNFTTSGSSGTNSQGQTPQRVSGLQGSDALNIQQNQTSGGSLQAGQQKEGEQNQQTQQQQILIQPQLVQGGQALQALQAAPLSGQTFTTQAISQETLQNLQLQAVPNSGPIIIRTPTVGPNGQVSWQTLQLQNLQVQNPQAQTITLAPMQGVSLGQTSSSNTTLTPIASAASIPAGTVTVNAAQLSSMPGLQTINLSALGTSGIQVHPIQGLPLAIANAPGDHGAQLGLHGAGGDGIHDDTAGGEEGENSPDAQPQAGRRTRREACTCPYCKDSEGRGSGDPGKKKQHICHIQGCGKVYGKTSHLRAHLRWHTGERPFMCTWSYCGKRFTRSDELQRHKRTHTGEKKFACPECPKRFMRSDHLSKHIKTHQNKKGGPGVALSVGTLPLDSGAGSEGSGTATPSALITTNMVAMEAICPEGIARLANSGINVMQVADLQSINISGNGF
In short: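 After transient transfection of HepG2 cells with cis-promoter reporter units and 24 h chemical treatment, reporter transcripts were quantified by RT-PCR and capillary electrophoresis fluorescence. Gain- and loss-of-signal fitted against DMSO.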

[13] = ATG_SREBP_CIS: Attagene CIS-FACTORIAL HepG2 Assay for human Sterol Regulatory Element Binding (SREBP) (AID 2282962); conditions: HepG2 Attagene cis-factorial SREBP reporter, mRNA; actives raise or lower the signal
In short: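 Endogenous factor activity is measured in HepG2 through multiplexed reporter units under cis-element control. Following a 24 h incubation, reporter transcripts are reverse-transcribed, PCR-amplified and sized by capillary electrophoresis; activity is fitted in both directions relative to DMSO.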

[14] = ATG_TA_CIS: Attagene CIS-FACTORIAL HepG2 Assay for human TA Basal Promoter (AID 2282964); conditions: HepG2 Attagene CIS-factorial TA basal promoter reporter; actives raise or lower the signal
In short: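 Background internal-marker endpoint from a 52-component HepG2 cis-reporter panel. Cells treated 24 h; reporter transcripts quantified via RT-PCR and CE fluorescence against DMSO baseline.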

[15] = ATG_TCF_b_cat_CIS: Attagene CIS-FACTORIAL HepG2 Assay for human T-Cell-Factor with beta-catenin (TCF/b-cat) (AID 2282965); conditions: HepG2 TCF/beta-catenin cis-reporter transcription, actives raise or lower the signal
In short: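 HepG2, transient MRTU transfection, cis-element-driven reporters (endogenous TFs). 24 h compound exposure. Readout: reporter mRNA by RT-PCR + 6-FAM primer extension, HpaI digest, capillary electrophoresis. Gain/loss fit vs DMSO baseline.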

[16] = ATG_GRE_CIS: Attagene CIS-FACTORIAL HepG2 Assay for human Glucocorticoid Response Elements (GRE) (AID 2282947); conditions: HepG2 GRE cis-reporter, Attagene multiplex mRNA; actives raise or lower the signal
In short: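 Read-out: fluorescent reporter-transcript fragments separated by capillary electrophoresis after RT-PCR. Transiently transfected HepG2 cells carrying cis-element-driven reporter units were dosed for 24 h; gain or loss of signal fitted against DMSO control.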

[17] = molecular target: Paired box protein Pax-6 (Homo sapiens) (UniProt P26367); experiment: ATG_Pax6_CIS: Attagene CIS-FACTORIAL HepG2 Assay for human Paired Box 6 (PAX6) (AID 2282956); conditions: HepG2 CIS-FACTORIAL PAX6 reporter transcription, RNA readout; actives raise or lower the signal
Paired box protein Pax-6 (Homo sapiens), sequence (P26367 whole entry, looked up): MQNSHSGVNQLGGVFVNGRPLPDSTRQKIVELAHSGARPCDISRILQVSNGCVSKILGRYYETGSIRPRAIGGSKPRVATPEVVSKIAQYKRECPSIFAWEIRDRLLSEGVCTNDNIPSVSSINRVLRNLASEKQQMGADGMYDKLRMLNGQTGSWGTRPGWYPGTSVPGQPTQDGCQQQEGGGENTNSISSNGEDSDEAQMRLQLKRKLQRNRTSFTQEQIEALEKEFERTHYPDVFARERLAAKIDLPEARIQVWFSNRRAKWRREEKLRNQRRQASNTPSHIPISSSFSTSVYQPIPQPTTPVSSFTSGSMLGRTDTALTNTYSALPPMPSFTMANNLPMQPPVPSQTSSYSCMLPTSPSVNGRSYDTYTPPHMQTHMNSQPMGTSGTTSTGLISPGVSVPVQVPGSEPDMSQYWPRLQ
In short: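 Fluorescent RT-PCR products separated by capillary electrophoresis report PAX6-linked promoter mRNA in HepG2 cells 24 h post-dose. Curves fitted bidirectionally, DMSO as negative control.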

[18] = ATG_TAL_CIS: Attagene CIS-FACTORIAL HepG2 Assay for human TAL Basal Promoter (AID 2282966); conditions: HepG2 Attagene cis-factorial TAL promoter reporter; actives raise or lower the signal;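 further: background control endpoint measuring basal TAL promoter reporter mRNA not a specific factor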
In short: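 Endogenous transcription-factor activity is sensed in HepG2 cells through transfected cis-promoter reporter constructs. After 24 h dosing, reporter transcripts are quantified by RT-PCR and capillary electrophoresis. Gain or loss of signal is fitted relative to DMSO.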

[19] = molecular target: Signal transducer and activator of transcription 3 (Homo sapiens) (UniProt P40763); experiment: ATG_STAT3_CIS: Attagene CIS-FACTORIAL HepG2 Assay for human Signal Transducer and Activator of Transcription 3 (STAT3) (AID 2282963); conditions: HepG2, Attagene cis-factorial STAT3 reporter transcription; actives raise or lower the signal
Signal transducer and activator of transcription 3 (Homo sapiens), sequence (P40763 whole entry, looked up, the tested form may be a part): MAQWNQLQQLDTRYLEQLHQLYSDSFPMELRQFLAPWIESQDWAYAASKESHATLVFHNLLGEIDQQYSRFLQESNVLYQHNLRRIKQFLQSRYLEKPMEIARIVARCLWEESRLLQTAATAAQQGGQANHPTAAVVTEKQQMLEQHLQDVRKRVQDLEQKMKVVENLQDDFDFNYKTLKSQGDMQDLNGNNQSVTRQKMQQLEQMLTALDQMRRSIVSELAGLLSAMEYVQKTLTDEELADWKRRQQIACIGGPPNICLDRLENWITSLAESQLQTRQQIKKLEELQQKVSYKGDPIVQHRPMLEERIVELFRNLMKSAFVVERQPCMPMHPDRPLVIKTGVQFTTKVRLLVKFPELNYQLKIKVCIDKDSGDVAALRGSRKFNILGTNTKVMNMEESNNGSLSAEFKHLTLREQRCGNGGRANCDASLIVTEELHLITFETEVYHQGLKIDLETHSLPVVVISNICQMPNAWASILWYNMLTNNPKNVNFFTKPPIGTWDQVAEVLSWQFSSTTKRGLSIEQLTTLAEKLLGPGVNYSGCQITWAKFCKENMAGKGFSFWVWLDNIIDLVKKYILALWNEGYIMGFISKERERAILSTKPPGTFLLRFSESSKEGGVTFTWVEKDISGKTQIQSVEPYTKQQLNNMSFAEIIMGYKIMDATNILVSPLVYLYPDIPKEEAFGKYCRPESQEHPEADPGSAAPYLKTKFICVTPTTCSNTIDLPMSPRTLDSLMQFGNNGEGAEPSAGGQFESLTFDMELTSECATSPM
In short: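 Readout: fluorescent reporter mRNA fragments resolved by capillary electrophoresis. Setup: HepG2 transfected with MRTUs reporting endogenous transcription-factor activity, dosed 24 h. Gain or loss of signal fitted bidirectionally against DMSO control.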

Measured: AC50

CCN(Cc1c(F)cccc1Cl)c1c([N+](=O)[O-])cc(C(F)(F)F)cc1[N+](=O)[O-]
active: [7] 7.72 µM | [8] 1.26 µM
not listed: [16] | [17] | [18] | [19]
inactive: all other assays above

CCCCCCC(C)OC(=O)COc1nc(F)c(Cl)c(N)c1Cl (stereo not drawn)
not listed: [7] | [9] | [16] | [17] | [18] | [19]
inactive: all other assays above

CCN(CC)C(=O)c1cccc(C)c1
active: [8] 40.2 µM
inactive: [16] | [1] | [2] | [3] | [4] | [5] | [6] | [17] | [8] | [9] | [10] | [11] | [12] | [13] | [14] | [15] | [18]

CC(C)(c1ccc(O)cc1)c1ccc(O)cc1
inactive: [1] | [2] | [3] | [4] | [5] | [6] | [7] | [8] | [9] | [11] | [12] | [13] | [19] | [14] | [15]
active: [1] 142 µM [middle of 5 runs] | [3] 179 µM | [4] 45.7 µM | [5] 153 µM [middle of 6 runs] | [9] 28.6 µM and 38.9 µM and 15 µM | [12] 60 µM | [19] 33.4 µM | [14] 140 µM [middle of 4 runs]

CCCCOCCOCCOCc1cc2c(cc1CCC)OCO2
active: [7] 8.08 µM | [8] 2.21 µM
not listed: [16] | [17] | [18]
inactive: all other assays above

Cc1nn(C)c(Oc2ccccc2)c1C=NOCc1ccc(C(=O)OC(C)(C)C)cc1
active: [5] 9.45 µM | [6] 1.88 µM | [17] 1.88 µM | [8] 1.15 µM | [9] 0.0423 µM | [12] 0.0212 µM
not listed: [7] | [18] | [19]
inactive: all other assays above

COC(=O)c1cccc(C)c1S(=O)(=O)NC(=O)Nc1nc(OCC(F)(F)F)nc(N(C)C)n1
active: [8] 34.5 µM
not listed: [17] | [18] | [19]
inactive: all other assays above

CCCCC(CC)COC(=O)c1ccccc1C(=O)O (stereo not drawn)
active: [8] 24.6 µM
not listed: [9] | [17] | [19]
inactive: all other assays above

c1ccc(Nc2ccccc2)cc1
active: [3] 100 µM | [8] 64 µM and 37.5 µM | [9] 20.6 µM
inactive: [1] | [2] | [3] | [4] | [5] | [6] | [7] | [17] | [9] | [10] | [11] | [12] | [13] | [19] | [14] | [15]

C#CCOC(=O)[C@@H](C)Oc1ccc(Oc2ncc(Cl)cc2F)cc1
active: [8] 19.1 µM | [9] 18 µM
not listed: [5] | [17] | [19]
inactive: all other assays above
